The source of these data is PubChem BioAssay AID485313 (National Center for Advancing Translational Sciences (NCATS), 2010).

Molecules are shown by their SMILES. About 7,600 (2.4%) of roughly 320,000 compounds were called active. Inconclusive results (about 3%) are left out. The entries come from a sample that favours actives as a whole. Unmarked numbers belong to inactive results. Calls come from the whole dose curve; as a rule, active = well fitted activation curve with a large enough effect; inconclusive = small, poorly fitted or top-dose-only effect; inactive = no such curve, though single readings can be large or run the other way.
Potency is the fitted concentration of half-maximal effect.

The assay can be described thus: qHTS Assay for NPC1 Promoter Activators.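 For activation: reporter is driven by a mutant NPC1 promoter; % of control where 0% means no effect.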 Note: nearly all actives have a fitted effect of over 60% in size. The note with it: Huh7 NPC1 promoter luciferase reporter, 24 h; series mostly up to 9.22 µM; activation: at the top concentration. In short, it runs like this:
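Stable NPC1-promoter luciferase Huh7 line; cpd (DMSO) 24 h, 37 °C, 5% CO2; Amplite luciferase reagent 10 min RT; luminescence readout. qHTS format.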
Consider `O=C(Nc1sc2c(c1C(=O)O)CCC2)c1ccccc1F`, for which the “activation” value was 6.62%. On the same count and under the same terms, the result for `Cc1ccc(S(=O)(=O)N2CC(O)C[C@H]2C(=O)OCC(=O)Nc2ccc(N3CCOCC3)cc2)cc1C` (stereo partly drawn) reads -1.79%; that for `O=C(OCC(=O)N1CCN(C(=O)c2ccco2)CC1)c1ccc(Cl)c(Cl)c1`, -4.56%. As to `FC(F)Oc1ccccc1C1CC(c2ccc(Br)s2)Nc2ncnn21` (stereo not drawn), the “activation” value was -3.94%. On to `C=C1CCC(N(O)c2cc(C)on2)C(=C)CCC2C1CC2(C)C` (stereo not drawn), for which the “activation” value is -0.705%. With `CCCC(=O)Nc1ccc2c(c1)nc(CCNC(=O)c1ccco1)n2C`, the “activation” value was 1.18%. For `Cc1cc(C(=O)OCC(=O)Nc2nnc(C(C)C)s2)c2ccccc2n1`, the “activation” value is -1.33%. For `O=C(CSc1nnc(-c2ccco2)n1-c1ccccc1)NCCc1ccccc1`, the “activation” value is -1.73%. The same measure, in the same setting: next, `CC(=O)c1ccc(S(=O)(=O)N2CCC(Oc3ccc(-n4cnnn4)cc3)CC2)cc1`: -3.83%; `Cc1ccc(CN2CC(C(=O)NNC(=O)Cn3ccc(C(F)(F)F)n3)CC2=O)cc1` (stereo not drawn): -1.82%. `Cc1cccc(OCC(=O)NCC(=O)N/N=C/c2ccc(N(C)C)cc2)c1`: the “activation” value is -3.43%. Take `Cc1cccc(C)c1-n1c(C)cc(/C=C2\C(=O)NN(c3ccccc3)C2=O)c1C`: the “activation” value was 14.8%. In the case of `COc1ccc(OC)c(/C=C/C(=O)c2ccc3c(c2)OCO3)c1`, the “activation” value is 18.9%. For `COc1ccc(S(=O)(=O)Nc2ccc3cn[nH]c3c2)cc1[N+](=O)[O-]`, the “activation” value was 1.87%.

On to `CC(=O)NS(=O)(=O)c1ccc(NC(=O)C2C3C=CC(C3)C2C(=O)O)cc1` (stereo not drawn), for which the “activation” value is -4.5%. `COc1cc(C(=O)NCC(c2ccco2)N2CCCC2)ccc1OCc1ccccc1` (stereo not drawn): the “activation” value was 0.375%. `O=C(Nc1ccc2c(c1)OCO2)C1CC(c2c(F)cccc2Cl)=NO1` (stereo not drawn): the Potency is 3.98 µM (active). On to `COc1cc(OC)cc(C(=O)NNC(=O)CCOc2ccccc2OC)c1`, for which the “activation” value is -0.0783%.

In the case of `O=C(Nc1ccnc(-c2ccncc2)n1)c1cccs1`, the “activation” value is -1.33%. Take `Cc1ccc(S(=O)(=O)NCCC(=O)NCc2ccc(Cl)cc2)cc1C`: the “activation” value was -0.223%.

For the compound `Cc1cc(C)nc(NC(=O)/C=C/c2ccc(Cl)cc2)n1`, the “activation” value is 2.77%. `N#CC1(NC(=O)COC(=O)CSc2ccc(F)cc2)CCCCC1`: the “activation” value was -1.38%.

For the compound `CN(C(=O)C1CCOC1)c1nnc(-c2cccnc2)s1` (stereo not drawn), the “activation” value is 3.19%. Take `CN(C)c1ccc(-c2nnc(-c3cccnc3)o2)cc1`: the Potency was 1.12 µM (active).

For `COc1ccc(CN2CCN(C(=O)c3cc(C4CC4)nn3-c3ccccc3)CC2)cc1F`, the “activation” value was 1.51%. Regarding `Nc1c(N(Cc2ccco2)C(=O)c2cccc(F)c2)c(=O)[nH]c(=O)n1Cc1ccccc1`, the “activation” value was 1.11%. The same measure, in the same setting: the result for `O=C(NCC1CCCO1)c1ccc(S(=O)(=O)Nc2ccc(F)cc2)cc1` (stereo not drawn) reads 2.02%.

Take `COc1c(Cl)cc(C(=O)Nc2ccc(Cl)cn2)cc1Cl`: the “activation” value is 25.4%. Regarding `COc1ccc(OC)c(S(=O)(=O)n2c([N+](=O)[O-])cnc2C)c1`, the “activation” value is 0.779%.

On to `CCOC(=O)Cc1csc(SCC(=O)Nc2ccc(C)cc2F)n1`, for which the “activation” value is -5.48%. `NC(=O)CSc1nnc(NC(=O)c2ccc3ccccc3c2)s1`: the Potency was 3.16 µM (active).

Turning to `CSCCC(NC(=O)COc1ccccc1)C(=O)N(C)CC(=O)Nc1ccc(C)cc1` (stereo not drawn), the “activation” value was -2.11%.

In the case of `CCN(CC)CCN1C(=O)C(=O)/C(=C(/O)c2cnn(-c3ccccc3)c2C)C1c1cccs1` (stereo not drawn), the Potency was 3.98 µM (active). With `COc1ccc(C2Nc3ccccc3C(=O)N2c2ccc(Cl)cc2)cc1Cn1cc([N+](=O)[O-])cn1` (stereo not drawn), the Potency is 3.98 µM (active). Take `O=[N+]([O-])c1cc(Br)c(O)c(/C=N/Nc2nc3ccccc3s2)c1`: the “activation” value is -6.54%. On the same count and under the same terms, next, `O=C(O)c1cc(S(=O)(=O)Nc2ccc3cn[nH]c3c2)ccc1Br`: 1.48%; `CC1CCCC(C)N1C(=O)CSc1nnnn1C1CCCC1` (stereo not drawn): 24.7%. On the same count and under the same terms, next, `CC(C)n1c(=O)[nH]c2cc(C(=O)Nc3ccccc3)ccc21`: -1.34%. Turning to `CCCc1cc(C(=O)Nc2ccc(C(=O)OC)cc2)cs1`, the “activation” value is 4.68%. With `CC(=O)c1ccc2c(c1)OCCOCCOc1ccc(C(C)=O)cc1OCCOCCO2`, the “activation” value was -10.2%.

Turning to `Cc1ccn(CCC(=O)N2c3ccccc3CC2C)n1` (stereo not drawn), the “activation” value is -2.45%. For `Cc1cc(C)cc(OCC(=O)OCC(=O)NC2CCCC2)c1`, the “activation” value was 0.646%.

Turning to `C[C@H](NC(=O)C1CC(=O)N(c2ccc3c(c2)OCCO3)C1)C(=O)N1CCC(C(=O)O)CC1` (stereo partly drawn), the “activation” value was -3.35%. For the compound `N#Cc1ccccc1S(=O)(=O)N1CCN(Cc2c(O)ccc3ccccc23)CC1`, the “activation” value was -0.384%. Same read-out and setting: next, `CN(CC(=O)NCCc1ccc(F)cc1)CC(=O)Nc1ccc(F)c(F)c1F`: 11.4%. `CC(C)CC(=O)N/C(N)=N/c1nc2ccccc2s1`: the Potency is 0.501 µM (active). On to `O=C(CSc1nnc(-c2ccc([N+](=O)[O-])cc2)o1)Nc1ccccn1`, for which the Potency was 0.708 µM (active). For `O=C(Nc1nc2ccc([N+](=O)[O-])cc2s1)c1ccncc1`, the Potency was 1.41 µM (active). As for `CSCCC(NC(=O)c1ccccc1)C(=O)N1CCN(Cc2ccc(Cl)cc2)CC1` (stereo not drawn), the “activation” value was -5.73%.

Take `CCOc1cc(NC(=O)Nc2ccccc2)c(OCC)cc1NC(=O)CC`: the “activation” value is -0.529%. Regarding `COc1ccc(C(=O)Nc2ccc(F)cc2F)cc1`, the Potency was 3.16 µM (active).

Turning to `CCOC(=O)[C@H]1[C@H]2COc3ccc(C)cc3[C@@H]2N2C(=O)CN(Cc3ccc(F)cc3)C(=O)[C@@]12C`, the “activation” value is -1.2%. Turning to `COc1cccc(CNC(=O)CN2C(=O)NC(Cc3ccccc3)(c3ccccc3)C2=O)c1` (stereo not drawn), the “activation” value was -5.69%. For the compound `Cc1ccnc(Nc2nc3ccccc3s2)n1`, the Potency was 3.55 µM (active). Regarding `Cc1cc(OCc2cc(C(=O)NCc3cc(C(C)C)no3)no2)cc(C)c1Cl`, the Potency was 1.41 µM (active). For `Cc1ccc(OCC(=O)Nc2ccc(-c3nnc(-c4ccco4)o3)cc2)cc1`, the Potency was 2.82 µM (active).

In the case of `Cc1ccc(NC(=O)NC(=O)c2ccccc2)cc1F`, the Potency is 0.562 µM (active). With `COc1ccc2cc(C(=O)O)n(CC(=O)c3ccccc3)c2c1`, the “activation” value is -1.96%. In the case of `CC(=NCc1ccco1)C1=C(O)c2ccccc2C1=O`, the “activation” value was 8.33%.

With `CC(OC(=O)/C=C/c1ccccc1)C(=O)NC1CCCCC1C` (stereo not drawn), the “activation” value is -4.21%.

As for `O=C(CSc1nc2ncccc2[nH]1)Nc1ccc2c(c1)OCCO2`, the “activation” value is 11.2%. `Cc1cccc(NS(=O)(=O)c2ccc(C)c(C(=O)NCC(c3ccccc3)N(C)C)c2)c1` (stereo not drawn): the “activation” value was -5.65%. For the compound `Cc1cc(C)nc(Nc2n[nH]c(-c3ccccc3N)n2)n1`, the Potency was 0.447 µM (active). In the case of `O=C(Nc1ccc(NC(=O)c2ccc3c(c2)OCO3)cc1)c1cccc(Cl)c1`, the “activation” value was -0.441%.

For the compound `Cc1cc(=O)oc2cc(NC(=O)C(C)Oc3ccccc3)ccc12` (stereo not drawn), the “activation” value is 2.89%.

As for `Cc1ccc(C(=O)CN2C(=O)NC3(CCOc4ccccc43)C2=O)s1` (stereo not drawn), the “activation” value is 1.36%. Same read-out and setting: next, `CC1CCCC(C)N1C(=O)COC(=O)COc1ccccc1C#N` (stereo not drawn): 0.305%; `CCCCCOC(=O)NCCOC(=O)Nc1ccc(C(=O)OCC)cc1`: -4.44%; `CCOc1ncccc1C(=O)OCC(=O)N1c2ccccc2CC1C` (stereo not drawn): -6.3%.

For the compound `COc1cccc(C(=O)OCC(=O)c2[nH]c(C)c(C(C)=O)c2C)c1`, the “activation” value is -4.6%. On the same count and under the same terms, the result for `CN(C(=O)CSc1nnc(-c2ccc(C(C)(C)C)cc2)n1C)C1CCS(=O)(=O)C1` (stereo not drawn) reads 1.03%. For `Cc1ccc(Nc2nc(N)nc(CSc3nnc(C)s3)n2)cc1`, the Potency was 2.51 µM (active). As to `C=CCc1c(C)nc2cc(-c3ccccc3)[nH]n2c1=O`, the Potency is 1.78 µM (active). For `O=C(NC(=S)NC1CCCCC1)c1ccc(Cl)cc1`, the “activation” value was -1.56%. In the case of `COc1cccc(NC(=O)CN(C)CC(=O)c2c(N)n(Cc3ccccc3)c(=O)n(C)c2=O)c1`, the “activation” value was -2.46%.

As for `O=C(CSc1ncnc2sccc12)N1CCN(C(=O)c2cccs2)CC1`, the “activation” value is 0.722%. Consider `Cc1ccc(-c2nc(-c3ccncc3)no2)c(C)c1`, for which the Potency was 3.16 µM (active).

For `CC1CCCCC1NC(=O)COC(=O)Cc1ccc(Cl)cc1` (stereo not drawn), the “activation” value was -1.97%.

On to `Cc1nc(COc2cccc(Cl)c2)sc1C(=O)/C=C/N(C)C`, for which the “activation” value was 18.5%. Take `COc1ccc(NC(=O)CS(=O)(=O)c2ccccc2)cc1`: the “activation” value was 22.2%.

On to `CCCCNC(=O)OC(C)CNC(=O)OC` (stereo not drawn), for which the “activation” value was -1.68%. Consider `S=C1NC(c2ccccc2)=NCN1c1ccc(Br)cc1`, for which the “activation” value was 11.1%. Same read-out and setting: next, `COc1ccc(C(=O)Nc2ccccc2C(=O)N/N=C/c2ccc(O)c(OC)c2)cc1`: -21.2%; `Cc1ccccc1-c1cc(C(=O)NCC2CC2)n(CC2CC(c3cccnc3)=NO2)n1` (stereo not drawn): -0.342%. As to `CCN(CC(=O)Nc1ccc(OC)cc1)C(=O)c1ccc(=O)n(Cc2ccccc2)n1`, the “activation” value is -0.115%.

Consider `O=C(/C=C/NCc1ccc(F)cc1)c1ccccc1`, for which the “activation” value is -4.79%. Turning to `CS(=O)(=O)N1CCN(C(=O)Cc2ccccc2)CC1`, the “activation” value is -1.21%.

With `CCN1C(=O)C(=O)N(CC(=O)Nc2cc(C)ccc2C)C1=O`, the “activation” value is 4.28%. On the same count and under the same terms, the result for `N#Cc1ccccc1S(=O)(=O)N1CCN(C(=O)c2cc(-c3ccccc3)nn2-c2ccccc2)CC1` reads -2.35%; that for `O=c1c2ccccc2ccc2ccc(P(=O)(O)O)cc12`, -2.15%. Still for that read-out and setting: the result for `COc1ccc(C(=O)Nc2cccc(S(C)(=O)=O)c2)cc1` reads 2.72%; that for `CCOCCc1nn2c(=O)cc(CSCC(=O)Nc3cccc(C)c3C)nc2s1`, -1.6%; that for `c1csc(-c2cn3c(n2)SCC3)c1`, 10.9%.

As for `CCCC(NCC(=O)Nc1ccccc1C(=O)NC1CC1)c1ccccc1` (stereo not drawn), the “activation” value was -3.13%. `CCOc1ccc2oc(C(=O)N(CC)CC(=O)Nc3ccc(NC(C)=O)cc3)c(C)c2c1`: the “activation” value is 5.68%. Regarding `CCOc1ccc(/C(O)=C2\C(=O)C(=O)N(c3ccc(OC)cc3)C2c2ccccc2[N+](=O)[O-])cc1` (stereo not drawn), the Potency was 0.398 µM (active). As to `Cc1ccc(OCc2cc(C(=O)N(C)CCc3ccccc3)no2)cc1C`, the Potency was 2.82 µM (active).

With `Cc1cc(Cl)c2oc(C(=O)N(C)C(C)c3ccccn3)c(C)c2c1` (stereo not drawn), the “activation” value was 21.6%. Turning to `CCS(=O)(=O)n1nc(-c2ccc(OC)cc2)nc1SC`, the “activation” value is 27.4%. Regarding `CCn1nc(C(=O)OCC(=O)N2c3ccccc3CC2C)c2ccccc2c1=O` (stereo not drawn), the “activation” value is -6.18%.

Consider `Cc1sc2ncnc(SCC(=O)Nc3ccc(CN4CCCC4)cc3)c2c1C`, for which the “activation” value was -0.261%. Take `COc1ccc(/C=N/Nc2cc(N3CCOCC3)nc(C)n2)c(OC)c1`: the “activation” value is 1.13%. For the compound `COC(=O)c1cc(OC)c(OC)cc1NC(=O)CSc1ccc(C)cc1`, the “activation” value is -1.59%. As for `COc1ccc(C(=O)OCC(=O)N2CC(=O)Nc3ccccc32)cc1Br`, the “activation” value was 0.925%.

For `COc1cccc(OCCOc2cccc(/C=N/n3cnnc3)c2)c1`, the Potency is 3.98 µM (active). As to `COc1cccc(-c2nc3cc(C)ccc3o2)c1`, the Potency was 3.16 µM (active).

`C[C@H](NC(=O)c1ccccc1Cl)C(=O)OCC(=O)N1CCN(c2ccccc2)CC1`: the “activation” value was -0.198%. Turning to `CCOc1ccc(-c2nnc(-c3ccco3)o2)cc1`, the Potency was 0.631 µM (active).
